Assay results: PubChem BioAssay AID602340 (Broad Institute, 2012)
The whole screen tested about 330,000 compounds, of which about 2,600 (0.79%) were called active. This is one part of a sample in which actives are shown more often than they occur. A number with no mark means an inactive call.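 The calls were made as follows: active = mean ATP rescue above about 67%, or every replicate alone reaching that limit (limit read from the data, passing the limit was not always enough); inconclusive = no clear call, values can overlap the other calls; inactive = mean under the limit and some replicate under it.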

Experiment: suppressors of statin myotoxicity in C2C12 myotubes, primary screen, cell-based, single point, plate reader (AID 602340);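 also: myotubes were challenged with 10 µM simvastatin during compound exposure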
Conditions: C2C12 myotubes + simvastatin, ATP luminescence, 48 h; at 7.49 µM; stronger effect = higher value; scaled: DMSO 0, geranylgeraniol control 100

For `O=C(NCc1ccco1)C1CCCN(S(=O)(=O)c2ccccc2)C1` (configuration not stated), the rescue of ATP level was 133% (active).
In the case of `Cc1c(C(=O)N2CCN(c3ccc(F)cc3)CC2)oc2c1C(=O)CCC2`, the rescue of ATP level was 87.3% (active).
With `O=C(Nc1ccc(Cl)cc1)c1cc2nc(C3CC3)cc(C(F)(F)F)n2n1` the rescue of ATP level was 98.2% (active).
With `Cc1c(Br)cc(C(=O)N2CCCCCC2)c(C)c1C` the rescue of ATP level was 115% (active).

First: O=C(NCc1ccco1)C1CCCN(S(=O)(=O)c2cnc[nH]2)C1 (configuration not stated)
Second: CCCS(=O)(=O)N1CCCC(C(=O)NCc2ccco2)C1 (configuration not stated)
The rescue of ATP level of the first is lower: -4.96% for the first, -3.35% for the second.

First: O=C(C[C@@H]1CC[C@@H]2[C@H](COC[C@@H](O)CN2S(=O)(=O)c2cccc(Cl)c2)O1)N1CCOCC1
Second: O=C(Nc1ccccc1F)N[C@@H]1CC[C@H](CC(=O)N2CCCCC2)O[C@H]1CO
The rescue of ATP level of the first is lower: -7.32% for the first, 4.38% for the second.

First: CCCN(C)C[C@@H]1Oc2ncc(C#CC3CC3)cc2C(=O)N([C@H](C)CO)C[C@H]1C
Second: C[C@@H]1CN([C@@H](C)CO)C(=O)c2cc(C#CCN(C)C)cnc2O[C@H]1CN(C)S(=O)(=O)c1cn(C)cn1
The rescue of ATP level of the first is higher: 8.64% for the first, -11.7% for the second.

First: O=C(Nc1ccccc1)N1C[C@H]2[C@@H](c3ccccc31)[C@H](CO)N2Cc1ccc(F)cc1
Second: CC(=O)N1[C@@H]2c3ccc(-c4ccccc4)c(=O)n3C[C@@H]2[C@@H](CO)[C@@H]1C(=O)NCc1ccccc1F
The rescue of ATP level of the first is lower: 3.11% for the first, 5.23% for the second.

First: COc1cccc(S(=O)(=O)N[C@H]2C=C[C@H](CC(=O)NC3Cc4ccccc4C3)O[C@@H]2CO)c1
Second: CCCNC(=O)Nc1ccc2c(c1)OC[C@@H](C)N(C(=O)c1ccccc1F)C[C@H](C)[C@@H](OC)CN(C)C2=O
The rescue of ATP level of the first is higher: 4.32% for the first, -10.8% for the second.

Going from `O=C(c1cc(-c2ccc(F)cc2)on1)N1CCN(c2ccc(F)cc2)CC1` to `O=C(c1cc2cc(F)ccc2[nH]1)N1CCN(c2ccc(F)cc2)CC1`, the rescue of ATP level rises from -7.85% to 0.946%.

Going from `C[C@@H]1CN([C@H](C)CO)S(=O)(=O)c2ccc(C#C[C@@H](C)O)cc2O[C@H]1CN(C)CC1CC1` to `COCC(=O)Nc1ccc2c(c1)C(=O)N(C)[C@@H]1CC[C@H](CC(=O)NCC3CCCCC3)O[C@H]1CO2`, the rescue of ATP level rises from -38.8% to 13.3%.

Compared with `C=CCNC(=O)c1cc2nc(C3CC3)cc(C(F)F)n2n1`, `O=C(Nc1cc(C(F)(F)F)ccc1Cl)c1cc2nc3c(c(C(F)(F)F)n2n1)CCCC3` is higher in rescue of ATP level: -17.9% for the first, -15% for the second.

Going from `COc1cc(OC)c(C(=O)N2CCCC2)cc1OC` to `Cc1ccc(C(=O)N2CCCC2)c(F)c1F`, the rescue of ATP level rises from -3.44% to 16.3%.
